Only some compounds are listed: those with a hit (about 11% of all), similar ones and a draw of the others.
HPGD block = blocks human HPGD enzyme activity. P15428. purified HPGD, NADH fluorescence kinetic, PGE2 substrate. Potency, µM, for inactives: top-dose activity change, negative = inhibition, actives largely listed as inhibitors. hit rate 4.3% among 150,000. AID 894; active = well fitted inhibition curve with a large enough effect, not every such curve was filed as active; inconclusive = small, poorly fitted or top-dose-only effect, or another doubt; inactive = no such curve, though single readings can be large or run the other way; note: potency is the fitted concentration of half-maximal effect; % is set by controls: 0 for no effect and ±100 for the full control effect
Target sequence (P15428 whole entry, looked up): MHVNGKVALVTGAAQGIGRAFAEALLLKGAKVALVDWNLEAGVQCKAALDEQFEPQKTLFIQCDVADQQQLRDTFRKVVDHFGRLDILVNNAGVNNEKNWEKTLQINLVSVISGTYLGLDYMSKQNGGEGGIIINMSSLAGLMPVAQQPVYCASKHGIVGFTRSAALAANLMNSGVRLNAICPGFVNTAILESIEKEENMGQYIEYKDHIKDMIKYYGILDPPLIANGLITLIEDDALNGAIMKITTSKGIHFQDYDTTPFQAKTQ
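NADH formation kinetics: reaction with 30 uM PGE2 and 1 mM NAD+ (final), 20 nM enzyme, Tris-HCl pH 8 with Tween 20, after 15 min compound preincubation at room temperature. Fluorescence change, last versus first of five reads.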
HttQ103 aggreg = mutant huntingtin aggregation inhibition; PC12 HttQ103-GFP aggregates, Acumen cytometry, 40 h; Potency, µM (doses to about 46.1 µM), for inactives: at the highest dose activity change, negative = inhibition, hits mostly inhibitors; hit rate 1.1% among 220,000; AID 1688; note: potency is the fitted concentration of half-maximal effect; % is set by controls: 0 for no effect and ±100 for the full control effect; nearly all actives have a fitted effect of over 60% in size
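Aggregates are detected as GFP objects 1–25 µm with signal 6 STDEV over background in lysates of induced PC12 cells. These carry Huntingtin exon 1 with 103 glutamines fused to GFP under an ecdysone promoter; compounds titrated.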
HTT cytoprotect = cytoprotection in Huntington HTT-Q103 PC12 cell model; PC12 HTT-Q103 induced, cytoprotection, ATP luminescence, 40 h; Potency, µM (doses to about 56.4 µM), for the others: cytoprotection (ATP increase), hits mostly activators; hit rate 0.14% among 230,000; AID 1471; note: potency is the fitted concentration of half-maximal effect; % of control where 0% means no effect; nearly all actives have a fitted effect of over 45% in size
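Huntington model: PC12 line, ecdysone-inducible HTTQ103 exon1–GFP, tebufenozide 100 nM. Test articles in a dose series. Endpoint luminescence from cellular ATP.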
PNC inhibitor = perinucleolar compartment assembly inhibition; AID 2417; activity change (PNC), negative = inhibition, % at 10 µM; PC3M PTB-GFP, PNC prevalence imaging, 16 h; hits give low values; hit rate 3.1% among 140,000;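 active = readout at or below -70, meaning at least 70% loss of cells showing the perinucleolar compartment, a nuclear body marking cancer cells; inconclusive = readout between -30 and a set limit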;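 note: plate controls were DMSO wells for no effect and camptothecin positive control wells for full effect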
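PC3M cells stably expressing PTB-GFP, 750–1000 cells/well, treated 16 h at 37 °C with compound (23 nl of library stock), in duplicate. After paraformaldehyde fixation and Hoechst stain, imaged at 20x; PNC prevalence scored by image analysis.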
CBFb-RUNX1 inh = CBF-beta/RUNX1 interaction disruption; Q01196+Q13951; AlphaScreen CBFb-His/RUNX1-biotin binding, biochemical; Potency, µM (highest dose often 59.8 µM), without a hit: top-dose activity, negative = inhibition, usual class: inhibitors; 230,000 tested, under 10 active; note: % of control where 0% means no effect
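CBF-beta (His) and RUNX1 (biotin), 30 nM each; 20 min preassociation; + compound, 15 min; + beads 50 ng each (Ni, streptavidin), 90 min; RT; AlphaScreen read.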
ALDH1A1 inh = ALDH1A1 (human) enzyme inhibition; P00352; Purified ALDH1A1, NADH fluorescence, propionaldehyde substrate; Potency, µM (series often up to 75.3 µM), for the others: at the top dose activity, negative = inhibition, hits mostly inhibitors; hit rate 7.3% among 220,000; AID 1030; active = well fitted inhibition curve with a large enough effect, not every such curve was filed as active; inconclusive = small, poorly fitted or top-dose-only effect, or another doubt; inactive = no such curve, though single readings can be large or run the other way;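 note: potency is the fitted concentration of half-maximal effect; plate controls were no enzyme wells and a reference inhibitor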
* hit, by the source's call; ? = inconclusive; / = no result given; ! = not confirmed by another sample; [ ] = remark or other dose. Unless noted, calls come from the whole dose curve; as a rule, active = well fitted curve in the direction sought with a large enough effect; inconclusive = small, poorly fitted or top-dose-only effect, or another doubt; inactive = no such curve, though single readings can be large; an effect the other way counts as inactive or inconclusive.

SMILES	HPGD block	HttQ103 aggreg	HTT cytoprotect	PNC inhibitor	CBFb-RUNX1 inh	ALDH1A1 inh
COc1ccc(NC(=O)c2ccc(-n3cccn3)c([N+](=O)[O-])c2)cc1	/	-2%	14%[10 µM]	/	-1%	?
NNC(=O)c1ccc[n+](CCc2ccccc2)c1	-7%	/	24%[10 µM]	/	/	1%[13.5 µM]
CCc1[nH]c(=O)[nH]c1C(C)S(=O)(=O)c1ccc(C)cc1 (configuration not stated)	/	?	14%	/	-4%	32µM*
CC(C)(C)C(O)CN1CCCC1 (configuration not stated)	/	12%	-30%	/	-4%	9%
C/C(N)=C(/C#N)C(=O)CSc1nc2ccccc2c(=O)n1CCCO	-6%	-5%	/	?	1%	?
CCOC(=O)N1CCN(S(=O)(=O)c2ccc(C(=O)Nc3nnc(C)o3)cc2)CC1	-8%	?	3.5µM*	18	-17%	4%
COC(=O)C1CCN(C(=O)C(C)Oc2ccc(Cl)cc2Cl)CC1 (configuration not stated)	-27%	-13%	-21%[0.074 µM]	-87*	3%	?
Cc1cccc(NC(=S)NNC(=S)NCc2ccccc2)c1	?	-58%	-16%	20	-15%	1.6µM*
C=C1CC[C@H](O)C/C1=C/C=C1\CCC[C@]2(C)C([C@H](C)CC[C@@H](O)C(C)(C)O)CC[C@@H]12 (some centres not stated)	/	/	18%	/	5%	1%
Cc1ccc(OCc2nnc(SCC(=O)O)n2N)cc1	-7%	25%	-10%	39	-2%	-2%
c1ccc2c(c1)[nH]c1c(N3CCC4(CC3)OCCO4)ncnc12	-28%	13µM*	-34%	43	0%	?
C=C(C#N)C(=O)OCC	-6%	/	4%	/	6%[21.7 µM]	8.9µM*
O=C(/C=C/c1ccc(Cl)cc1)NCc1cccs1	-19%	3%	27%[10 µM]	?	0%	1%
NS(=O)(=O)c1ccc(CNC(=O)Cc2c(F)cccc2Cl)cc1	/	?	-2%	/	3%	2%
O=C1CC(SCc2nc3ccccc3[nH]2)C(=O)N1c1ccc(F)c(Cl)c1 (configuration not stated)	22µM*	-9%[9.22 µM]	16%	13	-9%	5µM*
Cc1ccc(N=Cc2sc(O)c3ccccc23)c(C)c1	-12%	?	-9%[10 µM]	-15	1%	13µM*
COC(=O)[C@@]1(Cc2ccc(F)cc2)[C@H]2c3cc(C(=O)N(C)C)n(Cc4c(CO)[nH]cc(C)c4=O)c3C[C@H]2CN1C(=O)c1ccccc1	-15%	-17%	-5%	14	-5%	-11%
O=C(O)CN(CC(=O)O)Cc1cc2c(-c3ccccc3C(=O)O)c3cc(CN(CC(=O)O)CC(=O)O)c(=O)cc-3oc2cc1O	?	0.18µM*	/	/	?	-11%
COc1ccccc1Nc1nc(N)nc(CN2CCC(Cc3ccccc3)CC2)n1	?	8%	-12%[10 µM]	?	-8%	13µM*
CC(C)C1NC2(C(=O)c3ccccc3C2=O)C2C(=O)N(c3ccc(F)cc3)C(=O)C12 (configuration not stated)	32µM*	26%	-2%	29	4%	1.3µM*
CC(c1ccccc1)n1cc(C(=O)NCCN2CCOCC2)nn1 (configuration not stated)	-6%	-3%	-10%[10 µM]	-15	9%	-7%
c1ccc(CO[C@H]2NCCN2Cc2ccccc2)cc1	-8%	/	7%[10 µM]	/	/	14%[13.5 µM]
CCc1nc(-c2ccc(C)nc2OC)no1	-1%	-5%	8%	-7	4%	-1%
COc1ccc(CN(Cc2ccc(C(=O)O)cc2)C(=S)Nc2ccccc2F)cc1OC	/	16%	5%	/	2%	13µM*
COc1ccc(C2=CSC3=C(C(=O)c4cccc(S(=O)(=O)N(C)C)c4)CCN23)cc1	-17%	-14%	-6%[10 µM]	?	-9%	2µM*
SMILES	HPGD block	HttQ103 aggreg	HTT cytoprotect	PNC inhibitor	CBFb-RUNX1 inh	ALDH1A1 inh
O=C(NCc1cccs1)C(=O)NCC1OCCCN1S(=O)(=O)c1ccccc1 (configuration not stated)	-4%	7%	5%[10 µM]	-90*	?	-1%
C=CCNC(=O)NC(=O)COC(=O)CNS(=O)(=O)c1ccc(F)c(F)c1F	/	13%	-8%	/	22%	-1%
O=C(Cc1cnc2ncnn2c1)N1CCc2c([nH]c3ccccc23)C1c1ccccc1F (configuration not stated)	/	9%[9.22 µM]	29%[10 µM]	/	-10%	4.5µM*
COc1cccc(OC)c1OCCNC[C@@H]1CSc2ccccc2O1	/	/	-30%[1.9 µM]	/	/	/
Cc1cc(NC(=O)COC(=O)COc2cccc3c2OC(C)(C)C3)no1	0%	-1%	-27%	-21	2%	-1%
COC(=O)C1=C(C(=O)OC)[C@@H]2N(Cc3ccccc3)c3ccccc3[C@@]23C[C@@H](C(=O)OC)N(S(=O)(=O)c2ccc(OC)cc2)C3=N1	2%	/	-24%[10 µM]	/	-13%[13.1 µM]	2%[13.5 µM]
CC(C)n1c(=O)[nH][nH]c1=S	/	-7%[9.22 µM]	0%[10 µM]	/	1%	0.79µM*
COc1ccc(C(C(=O)NC2CCCCC2)N(C(=O)CCl)c2cccc(Cl)c2)cc1 (configuration not stated)	-6%	?	-42%[10 µM]	?	-20%	-9%
O=C(COC(=O)CN1C(=O)c2ccccc2C1=O)Nc1ncc(Cl)cc1Cl	1%	16%	-8%[10 µM]	38	2%	?
Cc1cc(C)nc(SCNC(=O)c2ccc(Cl)cc2)n1	28µM*	-2%[9.22 µM]	-10%	-18	8%	4%
COCc1c(C)cc(C)c(/C=N/O)c1C	14µM*	-5%	13%	33	7%	12%
C[C@@H](O)CNC(C)(C)CC(=O)N[C@@H]1CCc2ccccc2N(Cc2ccc(-c3ccccc3-c3nn[nH]n3)cc2)C1=O	1%	/	0%	/	15%	5%
C=CCNC(=O)CSc1nc2cc(C(=O)OCC)ccc2n1CC	25µM*	25%	-25%	?	2%	-5%
COc1ccccc1-c1ccc2ncnc(NCCN3CCOCC3)c2c1	/	/	8%	/	/	-1%
c1csc(C2=NNC(=NC3CCCCC3)SC2)c1	/	-13%	-98%	/	-25%	?
